# Experimental data: the supplement of paper PMC6555819
# Test system: VDR:RXRa (NR concentration 270 nM, RXRa partner concentration 90 nM)
# Assay: PBM binding z-score (relative to random genomic background probes); higher = stronger binding; sequences stand for … in GC…GCGATTGACAGCGTAGAATGAAGG
# Description: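 Protein-binding microarray (Agilent 4x180K custom design, double-stranded 60-nt probes: 5' GC cap, 34-nt variable region, 24-nt constant primer region; full probe sequence given). Purified or IVT nuclear receptor:RXRα heterodimers (3:1 NR:RXRα, mostly 270:90 nM) or homodimers were incubated for 1 h in PBS with 2% milk and no ligand, then detected with Alexa488 antibodies. Fluorescence from o1-orientation probes (~5 replicates averaged) was converted to z-scores against 500 random hg19 background probes. Variable regions are seed direct-repeat (DR0–DR5) sites, all their single-nucleotide variants and half-site ablations.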
row,Sequence,PBM binding z-score
1,GATACAGGGTCAGCCAGAGGCCAGAGTATGGAAA,3.64
2,CCTACTGGGCCATCGGGTCATTGATATCAACGTT,2.27
3,AATGCAGGGTCACTAGGCCAGAGTAGGTACGAAT,4.04
4,CGAACTCGGTCAAGGACAGTGAATCTCCGCACGC,0.0619
5,CAGCCTAGCTCAGGGCCAGTATAGGAGGAACGTT,-0.907
6,GCTAGCAGGCCATCTGGGTCACTCAATGACGGGC,1.04
7,CCAGACAGCTGAAAGGTAACTCAGTCTGGTACGC,-0.0821
8,TCTTGTAGATCAAGCAGGTTAAGAAAGCCTGAGT,0.61
9,GCTGCTAGGTCTGGTTGGTCAGCTAACGGGTACG,-0.816
10,ATCTCTAGGTAACAAGTTCAGTGAGAGAGAGGAC,2.22
11,TCGCGTAGGTTAGGGGCATTCAGAATGGCGTCGA,0.397
12,CGAACTAGGTCATTGACAGGAGAGTGAATAGTAA,1.62
13,CGTCTAAGGTCAGAGAGGTCAGTGAATGCCGAGT,7.63
14,CCTCGCAGGCCAATCTGGGTCACTCAAGGCTTGA,0.596
15,ATCGATAGGTCGACGAGGTGAGTATACACCGTTT,2.96
16,GTACCAAGGTGAATAGGTCGTGGATGAGTAGGCG,0.918
17,ATCGAAAGGTCGACGAGGTGAGTGTACACCGTTT,5.55
18,AGAACGAGGGCAATAAGTTGATAGCACGGGTGGC,3.26
19,CGTCAAAGTTCAACTAAGGTAACGCAAAGCACGC,4.64
20,TCGAGTAGGTTAGTCGTGGCATTCAGCCAACATA,-0.0269

row,Sequence,PBM binding z-score
1,ACAGACAGGTGAGTGAAGGTAACTTAGCTGGACG,-0.357
2,GATACAGGGTCAAAGCCAGAGTACGCGTATTGAT,4.5
3,TCATATAGGTAATGCAGGTGAAAGTCGGCATCTA,0.862
4,CGTCCAAGGTCAAAGGTCAGAGAAGAGATGACGG,6.75
5,ATAGAAAGGTCGAGGTGAGTATAGAGAAAGGGAA,2.79
6,TCTTGTAGATCAAGCAGGTTAAGATAGCCTGAGT,0.573
7,ATCGCTAGGTAACAAGTTCAGTGAAAGAGAGGAC,1.42
8,GTACCATGGTGAATAGGTCGTTGATGAGTAGGCG,-0.0102
9,CAAAGTAGGTCACAGAGGTCAAAGTCCGTGCGTA,7.99
10,TCTGCTAGGTCAACGATTGTCAGCTAATCTGCTA,0.993
11,ATATGTAGGTTAAGGGTAATTCAGGTTGGTTCGC,1.61
12,GCAACGAGGGCAAGTTGATAGCAGAGTTTGATGG,0.955
13,AGAACGAGGGCACGCTGAGTTGGTAGCAGAGTAG,1.34
14,TCTGCTAGGTCAGTTGATCAGCTAACGAGCTGCC,0.135
15,CCTACTGCGCCAAGGTCATTGATCAGTCAAAGCA,3.65
16,GTACCAAGATGAATAGGTCGTTGATGAGTAGGCG,-0.0191
17,TCTTGTAGATCAACAGGAGGTTCAGAAAGATCGA,0.595
18,TGAATGAGGTTAAAGATCTGGGAACGTGGCGTCG,1.31
19,CCTAGCAGGCCCGGGTCACTCAAGCATTTCGCTT,1.43
20,GCTAGCAGGCCATTTGGGTCACTGAATGACGGGC,0.821
